CtBP-E1A blk: inhibitors of CtBP/E1A interaction | AlphaScreen GST-E1A/His-CtBP binding, 1536-well; hits give low values | activity change, % (concentration not given with the values) | 340,000 tested, 0.49% active | AID 651724; in the data active means activity change below about -65%; inconclusive means mostly about -30% to -63%
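In 5 uL wells, 23 nL compound meets equimolar GST-E1A and His-CtBP (5X stock 125 nM each) for 2 h, 37 °C. Beads (5X, 50 ug/mL) then 1 h, 37 °C, dark.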
DT40 TDP1 CPT: DT40-hTDP1 cell growth loss with CPT. AID 686979. 420,000 tested, 12% active. chicken DT40 Tdp1-/-;hTDP1 cells + 20 nM CPT, ATP luminescence, 48 h. Potency, µM (highest dose often 46.2 µM), actives largely listed as inhibitors; further: nearly all actives have a fitted effect of over 55% in size
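Chicken DT40 Tdp1-/- cells complemented with human TDP1, 400 cells/well, exposed to compounds plus 20 nM camptothecin for at least 48 h at 37 C; viability read as ATP content by CellTiter-Glo luminescence.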
Six1-Eya2 inh: blocks human Six1 binding to Eya2; Q15475+O00167; AlphaScreen GST-Six1/His-Eya2 binding, biochemical; hits give low values; activity change, % (no concentration beside the values); 360,000 tested, 0.56% active; in the data active means activity change below about -65%; inconclusive means mostly about -30% to -63%
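Homogeneous AlphaScreen proximity assay pairing GST-Six1 with His-tagged Eya2 (added as 5X mix: 250 nM and 500 nM) in 50 mM Tris pH 8.0, 300 mM NaCl, 1 mM TCEP. Glutathione donor and nickel acceptor beads; 1 h, 37 °C, dark.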
TDP1 block: TDP1 (human) enzyme inhibition; AID 485290; 350,000 tested, 0.28% active; recombinant TDP1, AlphaScreen DNA substrate cleavage; Potency, µM (doses to about 130 µM), hits mostly inhibitors; further: nearly all actives have a fitted effect of over 40% in size
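Compounds were preincubated with Tdp1 (1 nM final) for 15 min at room temperature before substrate (15 nM final) started a 5 min reaction; beads (10 ug/ml final) were then added for 10 min before AlphaScreen detection.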
IL-1B inflam inh: inflammasome signaling inhibition, IL-1 beta readout | THP-1 LPS/ATP IL-1B secretion, AlphaLISA, 16 h; hits give low values | activity change, % at 57.5 µM | 360,000 tested, 4.7% active | AID 743279; in the data active means activity change below about -50%; inconclusive means mostly about -30% to -49%
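THP-1 cells pretreated 1 hr with compounds (up to 57.5 uM final), then stimulated with LPS (250 ng/mL final) plus ATP (1.25 mM final); secreted IL-1B measured by AlphaLISA after 16 hr, decreased signal indicating inhibition.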
DT40 TDP1 no CPT: qHTS for Inhibitors of human tyrosyl-DNA phosphodiesterase 1 (TDP1): qHTS in cells in absence of CPT; Potency, µM (titrated, usually from 46.2 µM), actives largely listed as inhibitors; 420,000 tested, 15% active; DT40 Tdp1-/- hTDP1 cells, no CPT, ATP luminescence, 48 h; further: nearly all actives have a fitted effect of over 55% in size
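Stably hTDP1-transfected Tdp1-null chicken DT40 cells were treated with library compounds minus camptothecin and grown for at least 48 hr at 37 °C, after which cellular ATP was quantified by luminescence.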
Numbers stand for hits; - = inactive; ? = inconclusive; . = not tested or not shown; [ ] = dose if it differs, or a comment. Hits are enriched below; roughly 18% of the tested compounds scored in any of these assays. Unless noted, the call rests on the fitted dose curve; in most records, active means well fitted curve in the direction sought with a large enough effect; inconclusive means small, poorly fitted or top-dose-only effect, or another doubt; inactive means no such curve, though single readings can be large; an effect the other way counts as inactive or inconclusive.

SMILES	CtBP-E1A blk	DT40 TDP1 CPT	Six1-Eya2 inh	TDP1 block	IL-1B inflam inh	DT40 TDP1 no CPT
CCC(C)c1ccc(S(=O)(=O)N2CCN(C(=O)COc3ccc4c(C)cc(=O)oc4c3)CC2)cc1 (centres undefined)	-	?	-	-	-	15µM
CCCN1C(=O)C(Cc2nc3ccccc3c(=O)n2-c2cccc(C)c2)c2ccccc21 (centres undefined)	.	?	.	-	.	?
Cn1nnnc1SCC1=C(C(=O)O)N2C(=O)C(NC(=O)C(O)c3ccccc3)C2SC1 (centres undefined)	.	-	.	?	.	-
CCN1CCN(Cc2ccc(NC(=O)c3ccc(C)c(NC(=O)c4nccnc4N)c3)cc2C(F)(F)F)CC1	.	?	-	-	-93	21µM
CCOC(=O)Cn1c(=O)oc2cc(S(=O)(=O)N3CCN(c4cc(C)ccc4C)CC3)ccc21	.	18µM	.	-	.	?
CCN(Cc1nc2ccccc2c(=O)[nH]1)Cc1nc2cc(OC)c(OC)cc2c(=O)[nH]1	-	-	-	-	-	?
COc1ccc(Cc2nnc(NC(=O)c3c(-c4ccccc4)noc3C)s2)cc1	-	-	-	-	-	-
O=C(c1cccc2ccccc12)C1CCCN(C(=O)CCc2cnccn2)C1 (centres undefined)	-	?	-	-	-	8.2µM
O=C(/C=C/c1cccc(C(F)(F)F)c1)Nc1cccc(C(F)(F)F)c1	-	23µM	-	-	-92	23µM
N#CC(Cc1cccc(CC(C#N)(c2ccccc2)c2ccccc2)c1)(c1ccccc1)c1ccccc1	-	3.3µM	-	.	-	4.1µM
O=C(CCCCn1c(=O)[nH]c2ccsc2c1=O)N1CCN(c2cccc(C(F)(F)F)c2)CC1	.	12µM	.	-	.	9.2µM
Cc1ccc(CNS(=O)(=O)NCc2ccccc2F)cc1	-	-	-	-	-	-
CCn1ccnc1CN(C)Cc1cn(-c2ccc(C)cc2)nc1-c1cccc(C)c1	-	?	-	-	-249	-
C=CC[n+]1cccc2cc(Br)ccc21	.	-	.	.	.	-
O=C(NCc1cccs1)c1cc(-c2ccccc2)nn1CC1CC(c2cccc([N+](=O)[O-])c2)=NO1 (centres undefined)	-	16.4µM	-	.	-	14.6µM
O=C(c1ccc2c(c1)N(Cc1ccccc1)C(=O)c1ccccc1S2=O)N1CCC(Cc2ccccc2)CC1 (centres undefined)	.	6.51µM	.	-	.	6.51µM
COc1ccc(N2CCC(CNC(=S)Nc3cc(C)cc(C)c3)C2)cc1 (centres undefined)	-70.4	?	-65.7	-	-90.7	14.6µM
CC(C)NC(=O)c1ccc(-n2c(-c3ccccc3)cc3c2CCCC3)cc1	.	?	.	-	.	?
COc1ccc(S(=O)(=O)NC2CCCC2)c(OC)c1	-	-	-	-	-	-
Cc1ccc(C(=O)N2CCN(c3ccccc3)CC2)cc1C	-	-	-	-	-	-
CCOc1ccc2nc(NC(=O)COc3ccc(N(C)S(=O)(=O)c4ccc(C)cc4)cc3)sc2c1	-	-	-	.	-	?
COc1cc2cnc(-c3ccsc3)cc2cc1OC	-	?	-	-	-	?
C/C(CC(=O)Nc1ccc2c(c1)OCCO2)=N\NC(=O)Cc1ccc(Cl)cc1	-	-	-	-	-	-
CC(C)[C@@H](COc1ccccc1)N1CCN(Cc2ccccc2)CCC1=O	-	11.2µM	-	.	-	?
CN(C)CCn1c(=N)n(CC(O)c2ccc(Cl)c(Cl)c2)c2ccccc21 (centres undefined)	-	23µM	-	-	.	23µM
SMILES	CtBP-E1A blk	DT40 TDP1 CPT	Six1-Eya2 inh	TDP1 block	IL-1B inflam inh	DT40 TDP1 no CPT
CCN(C[C@H]1N[C@@](CC)(C(=O)OC)[C@H]2C(=O)N(C)C(=O)[C@@H]12)C(=O)c1ccc(F)cc1	-	-	-	-	-	-
CCOc1cc(/C=N/NC(=O)C(=O)NCc2cccnc2)ccc1O	-	-	-	-	-	-
COc1cc(C(=O)NCc2ccc(C(=O)NCC(OC)OC)cc2)cc(OC)c1OC	-	-	-	-	-	-
Cc1ccc(S(=O)(=O)N2[C@@H](c3ccc(C(C)(C)C)cc3)C(C(=O)O)=CC[C@H]2c2ccc3c(c2)OCO3)cc1	-	?	-	-	-	?
CCN1C(c2ccccc2)=C(c2ccccc2)S/C1=C\C=C1/SC(=S)N(C)C1=O	-	13µM	?	.	-	9.2µM
Cc1ccc(F)cc1NC(=O)C1CCN(c2cnccn2)CC1	-	-	-	-	-	-
Cn1c(=O)c2c(ncn2CC(=O)N/N=C/c2c[nH]c3ccccc23)n(C)c1=O	.	.	.	79.4µM	.	.
COc1cc(Cl)c(C)cc1NC(=O)c1ccc(NS(=O)(=O)c2ccc(F)c(F)c2)cc1	-	-	-	-	-	-
O=C(NC1CCCC1)C(c1ccncc1)N(C(=O)c1csnn1)c1ccc(Cl)cc1 (centres undefined)	-	-	-	-	-	-
Cc1noc(NS(=O)(=O)c2ccc(NC(=O)c3cccc(S(=O)(=O)N(C)c4ccccc4)c3)cc2)c1C	-	-	-	.	-	-
Cc1oc(-c2cccc(Cl)c2)nc1CN1CCC(C(=O)N2CCN(c3ccccc3F)CC2)CC1	-	18µM	-	.	-56	18µM
CC(C)(C)c1ccc(C(=O)N2CCC2(C)C(=O)Nc2cccc3ccccc23)cc1 (centres undefined)	-	16µM	-	.	-	23µM
C[C@H](CO)N1C[C@H](C)[C@@H](CN(C)S(=O)(=O)c2cccs2)Oc2ccc(NC(=O)NC3CCCCC3)cc2C1=O	-	?	-	-	-	?
O=C(CN1CCN(Cc2ccccc2)CC1)Nc1ccccc1-c1ccccc1	-	25.9µM	-	-	-	29.1µM
Cc1ccc(SCc2cc(=O)[nH]c(N3CCN(C)CC3)n2)cc1	-	-	-	-	-	-
COc1cccc(-c2cnc(C(O)c3cc(Cl)cc(Cl)c3)[nH]2)c1 (centres undefined)	-	23.1µM	-	.	-	?
Cc1cccc(C)c1-n1ncc(C(=O)N2CCN(c3ncccn3)CC2)c1C1CCN(C(=O)OC(C)(C)C)CC1	.	?	.	-	.	?
COc1ccc(CCNC(=O)Cn2c(-c3ccc(F)cc3)cc(C(C)=O)c2C)cc1OC	.	26µM	.	-	.	21µM
COc1ccc(C(=O)NCC(C)(C)SCc2c(C)cc(C)cc2C)cc1	-	23.1µM	-	-	-72.1	15.8µM
CC(=O)Nc1cc(C(F)(F)F)ccc1OCCOc1ccccc1	-	?	-	.	-	16.4µM
NS(=O)(=O)c1ccc(CNC(=S)NC2CCCCC2)cc1	-	-	-	-	-	-

Source: PubChem
